Source: PubChem (National Center for Advancing Translational Sciences (NCATS))
Most compounds without a hit are left out; they make up all but 3.7% or so of the library.
HTT promoter inh: Primary qHTS for Identification of Small Molecule Inhibitors of Huntingtin Promoter Activity. HEK293 HTT promoter firefly luciferase reporter, 24 h. Potency, µM (series often up to 57.5 µM), for inactives: top-dose activity change, negative = inhibition, most hits filed as inhibitors. hit rate 0.93% among 48,000; also: potency is read from the fitted curve at half-maximal effect; nearly all actives have a fitted effect of over 50% in size
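HEK293 luciferase promoter-reporter cells (2,500/well) plated 24 h, then compounds added at up to 57.5 uM final for 24 h at 37 °C. Firefly luminescence by Dual-Glo, normalized to vehicle (0%) and zero RLU (-100%).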
HTT-AS promoter: Primary qHTS for Identification of Small Molecule Activators of Huntingtin-Antisense Promoter Activity | HEK293 HTT-AS promoter firefly luciferase reporter, 24 h; response scale: percent change from vehicle, -100% = no light | Potency, µM (doses to about 57.5 µM), for inactives: at the highest dose activity change, positive = activation, usual class: activators | hit rate 0.24% among 48,000 | AID 1508624, 2021; also: potency is read from the fitted curve at half-maximal effect; nearly all actives have a fitted effect of over 55% in size
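Quantitative HTS used concentration series of up to 57.5 uM final on HEK293 luciferase reporter cells, 24 h at 37 degrees C. Readout was Dual-Glo firefly luminescence.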
GPR32 ag: qHTS for Agonists of Human Resolvin D1 Receptor DRV1; CHO-K1 GPR32 beta-arrestin PathHunter luminescence, 90 min; zero percent set by DMSO-only wells; activation, % at 76.9 µM; hit rate 2.5% among 48,000; AID 1346428, 2018;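 active = activation of at least 60% and not above a set upper limit, about 1 call in 100 departs from these limits; inconclusive = activation of 40% to 60%, or above that upper limit; inactive = activation under 40%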; also: 0% is about no effect
Target sequence (O75388 whole entry, looked up): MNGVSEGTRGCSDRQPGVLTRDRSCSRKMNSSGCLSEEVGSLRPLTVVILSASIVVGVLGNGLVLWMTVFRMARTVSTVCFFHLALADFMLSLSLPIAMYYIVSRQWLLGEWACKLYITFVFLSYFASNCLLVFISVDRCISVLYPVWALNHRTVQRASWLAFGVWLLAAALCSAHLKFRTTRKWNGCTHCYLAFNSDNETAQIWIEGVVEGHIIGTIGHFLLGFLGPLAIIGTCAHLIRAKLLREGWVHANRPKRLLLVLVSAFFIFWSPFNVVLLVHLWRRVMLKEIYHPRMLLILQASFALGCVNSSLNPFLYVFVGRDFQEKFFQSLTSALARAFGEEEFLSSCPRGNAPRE
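Cells are plated overnight, treated with compounds in DMSO for 90 minutes at 37 °C, and developed with PathHunter detection reagent for 1 hour before luminescence is read; signal reflects beta-arrestin binding to GPR32 in engineered CHO-K1 cells.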
Starred values were filed as active, the others as inactive; ? = inconclusive; · = no result shown; [ ] = another dose, or the depositor's remark. Unless noted, calls follow the shape of the dose curve; as a rule, active = well fitted curve in the direction sought with a large enough effect; inconclusive = small, poorly fitted or top-dose-only effect, or another doubt; inactive = no such curve, though single readings can be large; an effect the other way counts as inactive or inconclusive.

SMILES | HTT promoter inh | HTT-AS promoter | GPR32 ag
CCn1c(=O)cc(OCC(=O)NCc2ccc(F)cc2Cl)c2ccccc21 | -8.7% | 7.0%[11.5 µM] | 6.7
COc1ccccc1Cc1nc2ccccc2nc1SCC(=O)N1CCN(c2ccccc2)CC1 | 0.5% | -4.1% | -18.4
O=C(CN1C(=O)C2(CCCC2)NC[C@H]1c1cc(F)cc(F)c1)Nc1ccc2c(c1)C[C@@]1(C2)C(=O)Nc2ncccc21 | -1.2% | -11.2% | ·
COc1ccc(NC(=O)Cn2cnc3ccc(S(=O)(=O)N4CCC(C)CC4)cc3c2=O)cc1OC | -21.5% | -28.8% | 112.9*
CCOc1cc(CNC(=O)Cn2c(-c3cccs3)cc3cc(F)ccc32)ccc1OC | ? | -29.4% | -7.8
COC(=O)c1ccc(CN(Cc2ccc(OC)c(OC)c2)S(=O)(=O)c2cc(C(=O)Nc3cccc(C)c3)ccc2F)cc1 | -19.6% | -2.7% | -19.2
Cn1c(SCC(=O)c2ccc(F)cc2)nnc1-c1ccccc1Br | -39.6% | -15.2% | ?
CCCOc1ccc(/C=C/C(=O)Nc2sc3c(c2C(=O)OCC)CCC(C)C3)cc1OC (stereo unspecified) | -7.0% | -15.6% | 0.7
c1ccc(-c2nn3c(c2-c2ccnc4cc(OCCN5CCOCC5)ccc24)CCC3)nc1 | ? | -23.3% | ·
CCC1=C[C@@H]2CN(C1)Cc1c([nH]c3ccccc13)[C@@](C(=O)OC)(c1cc3c(cc1OC)N(C)[C@H]1[C@@](O)(C(=O)OC)[C@H](OC(C)=O)[C@]4(CC)C=CCN5CC[C@]31[C@@H]54)C2 | -39.4% | -27.5% | -8.1
O=c1ccn([C@@H]2O[C@H](CO)[C@H](O)[C@H]2O)c(=O)[nH]1 | ? | 4.5% | ·
Cn1cc(-c2cc3n(n2)CCC(=O)N3CCCC(=O)Nc2ccccc2F)c2ccccc21 | -22.1% | -8.7% | 4.7
Cc1cc(CN2CCN(c3cccc(C)c3C)CC2)cs1 | -8.0% | -12.2% | -19.8
CCCOc1cccc(C(=O)Nc2ccc(-c3nc4ccccc4o3)cc2)c1 | 9.2% | -14.7% | 107.7*
CC(=O)c1ccc(NS(=O)(=O)c2ccc3[nH]c4c(c3c2)CCCCCC4)cc1 | ? | -21.1% | 72.7*
COc1cc(S(=O)(=O)NCCc2c(C)[nH]c3ccccc23)c(C)cc1C | -13.9% | -19.7% | 78.3*
COc1cc(S(N)(=O)=O)cc(C(=O)O)c1OC | -0.9% | -4.1% | -5.2
COc1ccc(CN2CCc3nc(N4CCN(c5ccc(F)cc5)CC4)ncc3C2)c(OC)c1OC | 1.58µM* | -57.0% | -5.7
Cc1cccc(CNC(=O)CCCN2C(=O)CCn3nc(-c4cn(C)c5ccccc45)cc32)c1 | 0.0% | -22.7% | -7.9
Cc1cc(C)cc(NC(=O)c2ccc3oc(=O)c(S(=O)(=O)c4ccc(F)cc4)cc3c2)c1 | -12.5% | -52.8% | 102.8*
CC1(C)OC2=C(C(=O)c3ccccc3C2=O)[C@H](NCc2ccccc2)[C@H]1O | ? | -92.6% | ·
CCOC(=O)c1noc2ncn(CC(=O)Nc3cccc(Cl)c3)c(=O)c12 | 0.6% | -6.7% | 14.1
CCOc1ccc(S(=O)(=O)N(C(C)=O)c2ccc3oc(C)c(C(=O)OC)c3c2)cc1 | 2.51µM* | -79.1% | 14.6
O=C(CCNS(=O)(=O)c1ccc(Br)s1)Nc1ccc(Br)cc1 | -7.0% | -8.9% | 88.6*
COC(=O)c1c(C)oc2ccc(N(C(=O)c3ccncc3)S(=O)(=O)c3ccc(Br)cc3)cc12 | ? | -10.9% | 11.3
SMILES | HTT promoter inh | HTT-AS promoter | GPR32 ag
O=C(CC(c1cccs1)N1Cc2ccccc2C1=O)Nc1ccccc1 (stereo unspecified) | -22.0% | -27.2% | 30.0
Cc1ccc(NC(=O)Cn2ncn3c(cc4ccccc43)c2=O)cc1C | -10.6% | -17.2% | -5.4
Cc1nn2c(C)c(C(=O)NCc3cccc(Br)c3)cnc2c1-c1ccccc1 | -7.7% | 9.6% | -3.8
COc1cccc(CSc2nc3n(n2)C(CC(C)C)C(C(=O)Nc2ccccc2OC)=C(C)N3)c1 (stereo unspecified) | -7.5% | -20.2% | 21.8
O=C(NCCCN1CCN(c2ccc(F)cc2)CC1)Nc1ccc(Cl)cc1 | -23.9% | -25.6% | 82.6*
CC(=O)Nc1ccc(NC(=O)C2Cc3ccccc3N2C(=O)c2ccccc2)cc1 (stereo unspecified) | 0.0% | -9.0% | 100.1*
Cc1ccc(CCNC(=O)c2ccc3[nH]c(C)c(C)c3c2)cc1 | -14.7% | -9.5% | 2.3
c1ccc(CN2CCC3(CCCc4ccccc43)CC2)cc1 | · | · | -23.0
COc1ccc(-c2cn3nc(N4CCC(C(=O)Nc5cccc(Cl)c5)CC4)sc3n2)cc1 | 14.6% | ? | 77.6*
Cc1ccccc1C(=O)Nc1ccc(C(=O)N2CCCC(N(C)C)c3ccccc32)cc1 (stereo unspecified) | -23.3% | -26.5% | 3.3
COc1ccc(C(=O)N2CCC(c3nc4ccccc4s3)CC2)cc1Cl | ? | -31.7% | 75.5*
c1cc(CN2CCCNCCNCCCNCC2)ccc1CN1CCCNCCNCCCNCC1 | ? | -24.0% | ·
